Most compounds without a hit are left out; they make up all but 2.5% or so of the library.
LGR2 inh: inhibitors of bursicon-induced LGR2 CRE-luciferase signal, primary screen, cell-based, HEK293, CRE-luciferase reporter, bursicon stimulation | Drosophila bursicon receptor LGR2 (rickets) | bursicon-stimulated, 4 h | inhibition, % at 9.99 µM | actives 0.35% (n = 380,000);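 active = drop in luminescence signal, shown as inhibition above about 50% in the replicate tests, limit read from the data, passing the limit was not always enough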;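 note: agonist challenge used bursicon conditioned medium at about half maximal strength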
EBV LMP1 NFkB: EBV LMP1-driven NF-kappaB luciferase reporter inhibitors, primary screen, cell-based, luminescence, single point; LMP1-induced NF-kappaB luciferase reporter cells; inhibition, % at 12.5 µM; actives 0.69% (n = 350,000); in the data active = inhibition above about 41%;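 note: 0% = neutral control wells and 100% = reference inhibitor control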
TWEAK Fn14 block: inhibitors of TWEAK-Fn14 signaling, primary screen, luciferase reporter cells, uHTS | inhibition, % at 10 µM | TWEAK-stimulated Fn14 reporter cells, luciferase luminescence, 8 h | actives 2% (n = 360,000); in the data active = inhibition above about 50%
EWS-Fli inh: EWS/Fli-driven NR0B1 reporter inhibitors, primary screen, A673 cells, NR0B1 luciferase, luminescence, MLPCN library. viability-normalised. inhibition, % at 12.6 µM. actives 0.67% (n = 350,000). AID 651661, 2012;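 active = mean inhibition of at least 50% after viability correction, with every replicate also passing that limit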;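 note: firefly luciferase signal divided by Alamar Blue viability fluorescence both relative to DMSO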
TROY signal inh: inhibitors of TROY-driven NF-kB signaling, primary screen, Q293 LMP1-TROYcd cells, NF-kB luciferase, uHTS; Q293 LMP1-TROYcd NF-kB luciferase reporter, 4 h; AID 1347056, 2019; inhibition, % at 10 µM; actives 0.98% (n = 360,000);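 active = compounds whose plate-normalised and pattern-corrected inhibition of the luciferase reporter signal at the single screening dose is 50% or more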
The depositor's hits bear a star; ! = a repeat was not active.

How did O=C(Nc1ccccc1F)N[C@H]1CC[C@H](CCNS(=O)(=O)c2ccccc2)O[C@@H]1CO do in these assays?
LGR2 inh: -14; EWS-Fli inh: -1

How did C[C@@H]1CN([C@@H](C)CO)C(=O)c2cccc(NC(=O)Nc3ccc(C(F)(F)F)cc3)c2O[C@@H]1CN(C)CC1CCCCC1 do in these assays?
EWS-Fli inh: 61*

How did COc1ccc(S(=O)(=O)Nc2ccc3c(c2)C(=O)N([C@@H](C)CO)C[C@@H](C)[C@@H](CN(C)Cc2ccc(C(F)(F)F)cc2)O3)cc1 do in these assays?
LGR2 inh: 3; EWS-Fli inh: 19

How did CC(=O)Nc1ccccc1C(=O)C(=O)Nc1cccc(C(=O)N2CC(C)CC(C)C2)c1 (configuration not stated) do in these assays?
LGR2 inh: 12; EBV LMP1 NFkB: -4; TWEAK Fn14 block: 78*; EWS-Fli inh: 7; TROY signal inh: 14

How did C=CCNc1ncnc2c1cnn2-c1ccc(Cl)cc1 do in these assays?
EBV LMP1 NFkB: -65; TWEAK Fn14 block: 25; EWS-Fli inh: -23; TROY signal inh: -8

How did CN1CCN(c2ccc(NC(=O)c3ccc([N+](=O)[O-])o3)cc2Cl)CC1 do in these assays?
LGR2 inh: -41; EBV LMP1 NFkB: -49; TWEAK Fn14 block: 25; EWS-Fli inh: 30; TROY signal inh: 37

How did CCCC(=O)NC(c1ccc(C(C)C)cc1)c1ccc2cccnc2c1O (configuration not stated) do in these assays?
LGR2 inh: 23; EBV LMP1 NFkB: 62*; TWEAK Fn14 block: 29; EWS-Fli inh: 45; TROY signal inh: 34

How did O=C(Nc1cccc(C(=O)NC2CC2)c1)c1ccc(Cl)c(S(=O)(=O)N2CCOCC2)c1 do in these assays?
LGR2 inh: -4; EBV LMP1 NFkB: 2; TWEAK Fn14 block: 1; EWS-Fli inh: -9; TROY signal inh: -6

How did Cc1ccc(-c2ccc3c(c2)O[C@H](CN(C)Cc2cccnc2)[C@@H](C)CN([C@H](C)CO)S3(=O)=O)cc1 do in these assays?
LGR2 inh: 13; EWS-Fli inh: 63*

How did CCCCC(=O)OCC(=O)C1(O)Cc2c(O)c3c(c(O)c2C(OC2CC(NC(=O)C(F)(F)F)C(O)C(C)O2)C1)C(=O)c1c(OC)cccc1C3=O (configuration not stated) do in these assays?
LGR2 inh: -48; EBV LMP1 NFkB: 48*; TWEAK Fn14 block: -199; EWS-Fli inh: 45; TROY signal inh: -9

What do the screens show for `C=C(C(=O)c1ccccc1)C(NC(C)(C)C)c1ccccc1` (configuration not stated)?
LGR2 inh: 101*; EBV LMP1 NFkB: 91*; TWEAK Fn14 block: 96*; EWS-Fli inh: 43; TROY signal inh: 19

What do the screens show for `Cc1cc(C)cc(NC(=O)CCCCCN2C(=O)[C@@H]3Cc4ccccc4CN3C2=O)c1`?
LGR2 inh: 0; EBV LMP1 NFkB: 2; TWEAK Fn14 block: 55*; EWS-Fli inh: 2; TROY signal inh: -6

Results for Nc1nn(-c2cccc(F)n2)cc1-c1ccc(Cl)cc1 ?
LGR2 inh: -2; EBV LMP1 NFkB: -60; TWEAK Fn14 block: 26; EWS-Fli inh: 1; TROY signal inh: 9

What do the screens show for `CO[C@@H]1CN(C)C(=O)c2ccc(NS(=O)(=O)c3ccc(Cl)cc3)cc2OC[C@H](C)N(C(=O)NC(C)C)C[C@@H]1C`?
LGR2 inh: -4; EWS-Fli inh: 11

How did CN(C)C(=O)c1cccc(-c2cccc(-c3nc(C(=O)NCc4ccccc4)cc4c3[C@H](CCO)N([S@@](=O)C(C)(C)C)C4)c2)c1 do in these assays?
LGR2 inh: -26; EWS-Fli inh: 12

How did CC(=O)c1ccc(NC(=O)CCCC(=O)c2ccccc2)cc1 do in these assays?
LGR2 inh: -4; EBV LMP1 NFkB: 0; TWEAK Fn14 block: -7; EWS-Fli inh: 13; TROY signal inh: -36

How did O=C(Nc1ccc(Cl)c(Cl)c1)N[C@@H]1CC[C@H](CCn2cc(C3CC3)nn2)O[C@@H]1CO do in these assays?
LGR2 inh: 6; EWS-Fli inh: 35
